These results are taken from PubChem BioAssay (EPA / NIEHS).

One may read the AC50 as the concentration at which the activity in the assay is half-maximal.

Common to all, as to details: mRNA level, 48 h; actives raise or lower the signal
Read-out in assay [1]: matrix metalloproteinase-10 (MMP10), MMP10 (gene 4319)
In words: LTEA_HepaRG_MMP10: Life Technologies and Expression Analysis (LTEA) Assay for matrix metalloproteinase-10 (MMP10) using HepaRG (AID 2283517). The gist of the method: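 In differentiated HepaRG cultures kept in 0.5% DMSO, test chemicals act for 48 h over an eight-point range with a top dose of 100 uM. Expression is then quantified by TaqMan RT-PCR against ACTB, GAPDH and POLR2A.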

Read-out in a further assay: MYC, MYC (gene 4609)
Put plainly: LTEA_HepaRG_MYC: Life Technologies and Expression Analysis (LTEA) Assay for MYC using HepaRG (AID 2283518). The gist of the method: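 Expression changes were scored by TaqMan qRT-PCR with ACTB, GAPDH and POLR2A normalization. Cultures in serum-free induction medium received duplicate 8-point concentration series, highest 100 uM, for 48 h; DMSO (0.5%) served as baseline.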

Read-out in assay [2]: matrix metalloproteinase-3 (MMP3), MMP3 (gene 4314)
In words: LTEA_HepaRG_MMP3: Life Technologies and Expression Analysis (LTEA) Assay for matrix metalloproteinase-3 (MMP3) using HepaRG (AID 2283519). The gist of the method:
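Human liver HepaRG cultures received chemicals (top concentration 100 uM, 0.5% DMSO) for 48 h in duplicate. MMP3 mRNA induction or loss was then assessed via TaqMan qRT-PCR with housekeeping-gene normalisation.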

Read-out in assay [3]: Paternally Expressed 10 (PEG10), PEG10 (gene 23089)
Put plainly: LTEA_HepaRG_PEG10: Life Technologies and Expression Analysis (LTEA) Assay for Paternally Expressed 10 (PEG10) using HepaRG (AID 2283520).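 On AC50: differentiated HepaRG human liver cells in serum-free induction medium with 0.5% DMSO; PEG10 transcript by qRT-PCR normalised to ACTB GAPDH and POLR2A.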 A digest of the protocol: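 qRT-PCR read-out: PEG10 mRNA normalised to three housekeeping genes, fitted bidirectionally against 0.5% DMSO vehicle. HepaRG cells received test chemicals for 48 h in serum-free induction medium, 8 points, top 100 uM, half-log steps.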

Read-out in assay [4]: Nuclear factor NF-kappa-B p105 subunit (Homo sapiens) (UniProt P19838)
In words: LTEA_HepaRG_NFKB1: Life Technologies and Expression Analysis (LTEA) Assay for Nuclear Factor Kappa B Subunit 1 (NFKB1) using HepaRG (AID 2283521).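 On outcome: differentiated human HepaRG liver cells in serum-free induction medium; TaqMan qRT-PCR transcript normalised to ACTB GAPDH and POLR2A housekeeping genes.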 The gist of the method: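 HepaRG, 48 h exposure; 8-pt half-log series from 100 uM in 0.5% DMSO; duplicates. Readout: NFKB1 mRNA by qRT-PCR (Fluidigm arrays), housekeeping-normalized. Gain/loss fit vs DMSO baseline.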

Read-out in assay [5]: Protein phosphatase 2A (PPP2R4), PTPA (gene 5524)
Put plainly: LTEA_HepaRG_PPP2R4: Life Technologies and Expression Analysis (LTEA) Assay for Protein phosphatase 2A (PPP2R4) using HepaRG (AID 2283522). The gist of the method: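 HepaRG, 48 h exposure, 8-pt half-log series from 100 uM, 0.5% DMSO vehicle, duplicates. Readout: PPP2R4 mRNA, Fluidigm qRT-PCR, housekeeping-normalized. Bidirectional curve fit vs DMSO baseline.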

Read-out in assay [6]: solute carrier (SLC22A1), SLC22A1 (gene 6580)
In words: LTEA_HepaRG_SLC22A1: Life Technologies and Expression Analysis (LTEA) Assay for solute carrier (SLC22A1) using HepaRG (AID 2283524).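 On AC50: differentiated human HepaRG liver cells in serum-free induction medium; TaqMan qRT-PCR normalized to ACTB GAPDH and POLR2A housekeeping genes.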 A digest of the protocol:
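Transcript induction or suppression of SLC22A1 in human HepaRG cultures is scored after 48 h chemical treatment, with DMSO (0.5%) as baseline for bidirectional fitting. Concentrations span eight half-log points topping at 100 uM.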

Read-out in assay [7]: Pyruvate Dehydrogenase Kinase 4 (PDK4), PDK4 (gene 5166)
In words: LTEA_HepaRG_PDK4: Life Technologies and Expression Analysis (LTEA) Assay for Pyruvate Dehydrogenase Kinase 4 (PDK4) using HepaRG (AID 2283525). A digest of the protocol: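 Eight-point, half-log concentration series (max 100 uM, 0.5% DMSO) applied to differentiated HepaRG cells for 48 h in duplicate. Endpoint: PDK4 mRNA induction or repression by qRT-PCR against DMSO baseline.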

Read-out in assay [8]: NAD(P)H dehydrogenase [quinone] 1 (NQO1), NQO1 (gene 1728)
Put plainly: LTEA_HepaRG_NQO1: Life Technologies and Expression Analysis (LTEA) Assay for NAD(P)H dehydrogenase [quinone] 1 (NQO1) using HepaRG (AID 2283526). The gist of the method: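 qRT-PCR read-out (Fluidigm TaqMan), normalized to three housekeeping genes, after 48 h chemical exposure of HepaRG cells. Concentrations: eight points, top 100 uM, half-log steps, 0.5% DMSO vehicle. Gain or loss of signal fitted relative to DMSO.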

Read-out in assay [9]: Nuclear factor erythroid 2-related factor 2 (Homo sapiens) (UniProt Q16236)
In words: LTEA_HepaRG_NFE2L2: Life Technologies and Expression Analysis (LTEA) Assay for Nuclear factor erythroid 2-related factor 2 (NFE2L2) Transcription Factor using HepaRG (AID 2283527).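 On outcome: TaqMan qRT-PCR transcript level normalised to ACTB GAPDH and POLR2A housekeeping genes.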 The gist of the method: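 Human liver HepaRG line treated in duplicate for 48 h with an eight-point series topping at 100 uM. Gene expression of NFE2L2 by qRT-PCR, bidirectionally fitted against the vehicle control.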

Read-out in assay [10]: succinate dehydrogenase complex iron sulfur subunit B (SDHB), SDHB (gene 6390)
In words: LTEA_HepaRG_SDHB: Life Technologies and Expression Analysis (LTEA) Assay for succinate dehydrogenase complex iron sulfur subunit B (SDHB) using HepaRG (AID 2283528). A digest of the protocol: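 Readout is SDHB transcript level by qRT-PCR, normalised to three housekeeping genes and fitted bidirectionally against 0.5% DMSO vehicle. Human HepaRG cells were treated for 48 h at up to 100 uM.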

Read-out in assay [11]: Signal transducer and activator of transcription 3 (Homo sapiens) (UniProt P40763)
Put plainly: LTEA_HepaRG_STAT3: Life Technologies and Expression Analysis (LTEA) Assay for Signal transducer and activator of transcription (STAT3) using HepaRG (AID 2283529). A digest of the protocol: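 In this transcriptional endpoint, HepaRG cultures receive test chemicals at up to 100 uM for 48 h, tested in duplicate. STAT3 mRNA is normalized to ACTB, GAPDH and POLR2A.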

Read-out in assay [12]: solute carrier (SLCO1B1), SLCO1B1 (gene 10599)
In words: LTEA_HepaRG_SLCO1B1: Life Technologies and Expression Analysis (LTEA) Assay for solute carrier (SLCO1B1) using HepaRG (AID 2283530). A digest of the protocol:
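Human HepaRG cultures treated for 48 h with an eight-concentration half-log series topping at 100 uM; SLCO1B1 measured by qRT-PCR and fitted bidirectionally relative to DMSO.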

Read-out in assay [13]: sulfotransferase 2A1 (SULT2A1), SULT2A1 (gene 6822)
Put plainly: LTEA_HepaRG_SULT2A1: Life Technologies and Expression Analysis (LTEA) Assay for sulfotransferase 2A1 (SULT2A1) using HepaRG (AID 2283531). A digest of the protocol:
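Gene-expression endpoint in a human liver cell line: SULT2A1 mRNA change after 48 h chemical treatment, curves fitted in both directions relative to 0.5% DMSO vehicle. Concentrations spanned eight half-log steps from 100 uM.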

Read-out in assay [14]: Transforming Growth Factor (TGFA), TGFA (gene 7039)
In words: LTEA_HepaRG_TGFA: Life Technologies and Expression Analysis (LTEA) Assay for Transforming Growth Factor (TGFA) using HepaRG (AID 2283532). The gist of the method:
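Gene expression of TGFA was quantified by qRT-PCR after human HepaRG cells were treated for 48 h with test chemicals (eight concentrations, highest 100 uM, 0.5% DMSO). Activity in either direction was fitted relative to DMSO.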

Read-out in assay [15]: Transforming Growth Factor (TGFB1), TGFB1 (gene 7040)
Put plainly: LTEA_HepaRG_TGFB1: Life Technologies and Expression Analysis (LTEA) Assay for Transforming Growth Factor (TGFB1) Transporter using HepaRG (AID 2283533). A digest of the protocol:
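Eight-point concentration-response (max 100 uM, half-log) in HepaRG under serum-free induction conditions, 48 h. TGFB1 mRNA by qRT-PCR, housekeeping-normalized.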

Read-out in a further assay: TIMP1, TIMP1 (gene 7076)
In words: LTEA_HepaRG_TIMP1: Life Technologies and Expression Analysis (LTEA) Assay for TIMP1 using HepaRG (AID 2283534).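 On outcome: TaqMan qRT-PCR signal normalized to ACTB GAPDH and POLR2A housekeeping genes.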 The gist of the method: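 TIMP1 induction or repression in HepaRG cells after 48 h chemical exposure (eight concentrations, highest 100 uM), assessed by normalized qRT-PCR with bidirectional fitting to DMSO controls.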

Read-out in assay [16]: Tumor necrosis factor receptor 1 (TNFRSF1A), TNFRSF1A (gene 7132)
In words: LTEA_HepaRG_TNFRSF1A: Life Technologies and Expression Analysis (LTEA) Assay for Tumor necrosis factor receptor 1 (TNFRSF1A) using HepaRG (AID 2283535). A digest of the protocol:
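Assay uses 48 h chemical treatment of differentiated HepaRG monolayers, tested in duplicate at eight concentrations from 100 uM downward in 0.5% DMSO. mRNA is normalized to ACTB, GAPDH and POLR2A, with induction or suppression fitted relative to vehicle.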

Read-out in assay [17]: Thyroid Hormone Responsive (THRSP), THRSP (gene 7069)
In words: LTEA_HepaRG_THRSP: Life Technologies and Expression Analysis (LTEA) Assay for Thyroid Hormone Responsive (THRSP) using HepaRG (AID 2283536). The gist of the method:
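Cell model: human HepaRG, approx. 100,000 cells/well, 0.5% DMSO vehicle. Exposure lasts 48 h; phenobarbital 1 mM serves as induction positive control. Gene expression is measured by qRT-PCR against three endogenous control genes.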

Read-out in assay [18]: Phosphatase and tensin (PTEN), PTEN (gene 5728)
Put plainly: LTEA_HepaRG_PTEN: Life Technologies and Expression Analysis (LTEA) Assay for Phosphatase and tensin (PTEN) using HepaRG (AID 2283523). A digest of the protocol: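 Expression of PTEN is quantified in the human liver line HepaRG following two days of dosing (top concentration 100 uM, half-log dilutions, 0.5% DMSO). Values derive from bidirectional curve fitting relative to DMSO controls.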

Activity calls are given as the source filed them. How the source made its calls: active means hit-call score of the fitted dose curve at least 0.9, where 1 is the maximum; inactive means score below 0.9.

Chain of Nuclear factor NF-kappa-B p105 subunit (Homo sapiens) (P19838 whole entry, looked up): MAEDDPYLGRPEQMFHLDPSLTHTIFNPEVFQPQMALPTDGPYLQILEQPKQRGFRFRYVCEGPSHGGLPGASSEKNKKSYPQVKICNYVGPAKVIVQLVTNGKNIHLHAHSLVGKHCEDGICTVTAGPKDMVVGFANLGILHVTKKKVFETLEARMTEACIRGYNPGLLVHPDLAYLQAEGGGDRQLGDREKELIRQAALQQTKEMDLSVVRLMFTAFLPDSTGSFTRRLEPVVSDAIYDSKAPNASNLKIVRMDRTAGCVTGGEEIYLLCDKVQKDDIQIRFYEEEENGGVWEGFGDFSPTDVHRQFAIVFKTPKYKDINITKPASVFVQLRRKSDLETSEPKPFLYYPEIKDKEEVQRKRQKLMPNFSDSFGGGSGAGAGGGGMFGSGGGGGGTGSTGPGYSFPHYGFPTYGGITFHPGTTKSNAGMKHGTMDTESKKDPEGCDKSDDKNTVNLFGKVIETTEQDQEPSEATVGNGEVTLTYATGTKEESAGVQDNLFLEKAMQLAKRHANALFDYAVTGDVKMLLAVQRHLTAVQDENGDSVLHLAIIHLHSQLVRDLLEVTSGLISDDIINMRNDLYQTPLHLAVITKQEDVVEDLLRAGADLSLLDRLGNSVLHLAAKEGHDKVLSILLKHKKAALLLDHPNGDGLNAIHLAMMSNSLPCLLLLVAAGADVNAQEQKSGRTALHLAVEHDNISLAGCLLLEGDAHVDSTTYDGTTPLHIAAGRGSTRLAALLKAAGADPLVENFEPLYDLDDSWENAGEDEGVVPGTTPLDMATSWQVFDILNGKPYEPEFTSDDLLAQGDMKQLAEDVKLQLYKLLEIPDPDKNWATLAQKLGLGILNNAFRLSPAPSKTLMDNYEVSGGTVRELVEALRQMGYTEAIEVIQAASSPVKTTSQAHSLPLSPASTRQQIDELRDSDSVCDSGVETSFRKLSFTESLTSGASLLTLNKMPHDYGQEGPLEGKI
Chain of Signal transducer and activator of transcription 3 (Homo sapiens) (P40763 whole entry, looked up): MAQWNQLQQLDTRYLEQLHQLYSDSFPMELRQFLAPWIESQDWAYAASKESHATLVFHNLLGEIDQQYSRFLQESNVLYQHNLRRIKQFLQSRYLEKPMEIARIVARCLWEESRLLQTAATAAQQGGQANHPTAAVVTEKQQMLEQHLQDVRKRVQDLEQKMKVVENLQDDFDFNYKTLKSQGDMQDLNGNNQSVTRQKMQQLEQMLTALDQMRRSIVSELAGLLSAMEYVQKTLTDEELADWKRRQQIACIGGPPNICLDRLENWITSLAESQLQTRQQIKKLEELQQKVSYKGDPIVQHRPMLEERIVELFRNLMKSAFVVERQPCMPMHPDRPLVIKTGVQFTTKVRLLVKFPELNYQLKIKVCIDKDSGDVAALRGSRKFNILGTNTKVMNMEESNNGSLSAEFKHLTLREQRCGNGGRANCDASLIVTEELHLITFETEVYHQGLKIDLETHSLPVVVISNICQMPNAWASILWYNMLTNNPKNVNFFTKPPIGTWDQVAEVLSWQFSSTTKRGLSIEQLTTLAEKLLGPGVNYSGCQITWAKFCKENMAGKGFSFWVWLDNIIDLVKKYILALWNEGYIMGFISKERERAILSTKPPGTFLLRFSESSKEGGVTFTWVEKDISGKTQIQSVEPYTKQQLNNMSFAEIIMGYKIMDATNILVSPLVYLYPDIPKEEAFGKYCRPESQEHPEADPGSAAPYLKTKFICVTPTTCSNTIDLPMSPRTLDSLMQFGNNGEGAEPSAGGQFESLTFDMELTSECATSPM
Chain of Nuclear factor erythroid 2-related factor 2 (Homo sapiens) (Q16236 whole entry, looked up): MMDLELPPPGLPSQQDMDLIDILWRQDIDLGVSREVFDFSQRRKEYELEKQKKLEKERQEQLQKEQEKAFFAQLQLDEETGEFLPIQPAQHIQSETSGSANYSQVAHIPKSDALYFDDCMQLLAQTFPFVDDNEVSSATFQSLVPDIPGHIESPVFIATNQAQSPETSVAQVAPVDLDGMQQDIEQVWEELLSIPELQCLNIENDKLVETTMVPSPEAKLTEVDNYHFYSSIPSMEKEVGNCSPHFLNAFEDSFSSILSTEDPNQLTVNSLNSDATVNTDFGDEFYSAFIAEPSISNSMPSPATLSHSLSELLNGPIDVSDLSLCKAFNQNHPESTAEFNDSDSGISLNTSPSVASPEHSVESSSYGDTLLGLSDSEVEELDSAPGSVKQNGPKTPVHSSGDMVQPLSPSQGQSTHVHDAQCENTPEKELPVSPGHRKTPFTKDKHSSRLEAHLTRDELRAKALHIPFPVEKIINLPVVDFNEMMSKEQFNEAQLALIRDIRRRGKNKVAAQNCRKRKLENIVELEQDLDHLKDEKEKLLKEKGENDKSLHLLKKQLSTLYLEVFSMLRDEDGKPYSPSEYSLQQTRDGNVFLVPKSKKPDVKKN

On to `COc1cc(C=O)ccc1O`, for which the outcome in assay [1] was “inactive”; with MYC, MYC (gene 4609) it was “inactive”; in assay [2] it was “inactive”; in assay [3] it was “inactive”; in assay [4], “inactive”; in assay [5], “inactive”. In addition, the outcome in [6], in assay [7], in assay [8], in [9], in [10] and in assay [11] was inactive. Further, the outcome is “inactive” in assay [12]; “inactive” in assay [13]; “inactive” in assay [14]; “inactive” in assay [15]; “inactive” with TIMP1, TIMP1 (gene 7076); “inactive” in [16]. In addition, the outcome in assay [17] was inactive.

In the case of `COc1cc(-c2nc(NC(=O)c3cc4cc(C)cc(C)c4n3CC(=O)O)sc2CCC2CCCCC2)c(OC)cc1Cl`, the AC50 in assay [1] is 3.51 µM (active); with MYC, MYC (gene 4609), 19.8 µM (active); in assay [3], 11.9 µM (active); in assay [4], 19.4 µM (active); in assay [5], 8.71 µM (active); in assay [6], 7.07 µM (active). In addition, the AC50 in [7] was 24.4 µM (active); in [8], 3.35 µM (active); in assay [10], 13.4 µM (active); in [11], 19.3 µM (active); in assay [12] it was 6.78 µM (active); in assay [13], 6.35 µM (active). For the same molecule, the AC50 in [14] is 60.3 µM (active); in assay [15] it was 12.1 µM (active); with TIMP1, TIMP1 (gene 7076), 4.26 µM (active); in assay [16], 6.91 µM (active); in [17], 6.89 µM (active). Besides, the molecule was classed as inactive in [2] and in [9].

With `Cc1nc(C)nc(N2C[C@@H](C)N(c3ccnc([C@@H](C)O)n3)[C@@H](C)C2)n1`, the outcome is “inactive” in [1]; “inactive” with MYC, MYC (gene 4609); “inactive” in assay [3]; “inactive” in [4]; “inactive” in [5]; “inactive” in assay [18]. Besides, the molecule was called inactive in assay [7], in [8], in assay [9], in assay [10], in assay [11] and in assay [12]. Also, the outcome in assay [13] was “inactive”; in [14] it was “inactive”; in [15], “inactive”; in the assay with TIMP1, TIMP1 (gene 7076), “inactive”; in assay [16], “inactive”; in assay [17], “inactive”. Also, the AC50 in assay [2] was 25 µM (active).

Take `Cc1oc(-c2ccccc2)nc1CCOc1cccc2c1ccn2CCC(=O)O`: the AC50 in assay [1] was 82.1 µM (active); with MYC, MYC (gene 4609) it was 81.9 µM (active); in assay [6] it was 79.6 µM (active); in assay [7], 1.1 µM (active); in assay [9] it was 74.8 µM (active); in assay [12], 82.4 µM (active). Further, the AC50 is 90.5 µM (active) in assay [13], 50 µM (active) in [14], 16.9 µM (active) in [15] and 79.1 µM (active) in [17]. In addition, the molecule was called inactive in assay [2], in assay [3], in [4], in assay [5], in [8] and in [10]. The outcome in assay [11] is “inactive”; with TIMP1, TIMP1 (gene 7076), “inactive”; in assay [16], “inactive”.
